PubChem BioAssay (NCATS)
Values joined by “and” are separate entries in the source; they are usually repeats but may differ in a detail not shown here. Equal values may be shown once. Values without a mark were called inactive. For some assays here: Entries with a potency or affinity are not part of this list. Active and inactive are the calls of the source.

Legend:
[1] = Ebola virus entry assay, green fluorescence channel
[2] = Ebola virus entry assay, blue channel fluorescence
Wherever efficacy is given: 0% is about no effect.

| Compound | efficacy [1] | outcome [2] |
| --- | --- | --- |
| CCN1/C(=C/C=C/c2sc3ccccc3[n+]2CC)Sc2ccccc21 | 26.7% | – |
| CC(C)c1nc(CN(C)C(=O)N[C@H](C(=O)N[C@@H](Cc2ccccc2)C[C@H](O)[C@H](Cc2ccccc2)NC(=O)OCc2cncs2)C(C)C)cs1 | 31.8% | – |
| Cc1ccc(S(=O)(=O)NC(=O)NN2CCCCCC2)cc1 | -42.6% | – |
| Cc1cc(OCCOCC[N+](C)(C)Cc2ccccc2)ccc1C(C)(C)CC(C)(C)C | -204% | – |
| Cn1ccc2cc3c(cc21)CCN3C(=O)Nc1cccnc1 | -35.6% | – |
| CN1CC[C@H](c2c(O)cc(O)c3c(=O)cc(-c4ccccc4Cl)oc23)[C@H](O)C1 | 58.1% | – |
| NC(=O)N/N=C/c1ccc([N+](=O)[O-])o1 | 31.4% | – |
| CC1=C(C(=O)O)N2C(=O)[C@@H](NC(=O)[C@H](N)c3ccc(O)cc3)[C@H]2SC1 | -8.88% | – |
| CCCCOCCOCCOCc1cc2c(cc1CCC)OCO2 | -21% | – |
| CC(C)OC(=O)C(C)(C)Oc1ccc(C(=O)c2ccc(Cl)cc2)cc1 | 75.8% | – |
| Cc1ncc([N+](=O)[O-])n1CCO | -56.3% | – |
| CCCCc1nc(Cl)c(CO)n1Cc1ccc(-c2ccccc2-c2nn[nH]n2)cc1 | -25.2% | – |
| C=CC(=O)Nc1cc2c(Nc3ccc(F)c(Cl)c3)ncnc2cc1OCCCN1CCOCC1 | 99.2% | – |
| COC(=O)C1=C(C)NC(C)=C(C(=O)OC(C)C)C1c1cccc2nonc12 (stereo not drawn) | -20.5% | – |
| CN1CC(=O)N/C1=N/C(=O)Nc1cccc(Cl)c1 | -15.3% | – |
| O=C(CCCN1CCC(O)(c2ccc(Cl)cc2)CC1)c1ccc(F)cc1 | 61.7% | – |
| Cc1nc(N)nc(N)c1-c1ccc(Cl)c(Cl)c1 | -23% | – |
| CC/C=C(\C(=O)N[C@@H]1C(=O)N2C(C(=O)OCOC(=O)C(C)(C)C)=C(COC(N)=O)CS[C@H]12)c1csc(N)n1 | 11.1% and -32.9% | – |
| CC(C)NCC(O)c1ccccc1Cl (stereo not drawn) | 16.7% | – |
| Cc1ccc(-n2nc(C(C)(C)C)cc2NC(=O)Nc2ccc(OCCN3CCOCC3)c3ccccc23)cc1 | 134% | – |
| CCCCCCC[N+](CC)(CC)CCCCc1ccc(Cl)cc1 | 30.3% | – |
| CCC[C@H](N[C@@H](C)C(=O)N1[C@H](C(=O)O)C[C@@H]2CCCC[C@@H]21)C(=O)OCC | -25% | – |
| CC1(CN2CCC(n3c(=O)[nH]c4ccccc43)CC2)OCc2ccccc2-n2cccc21 (stereo not drawn) | 64.1% | – |
| CN[C@H]1CC[C@@H](c2ccc(Cl)c(Cl)c2)c2ccccc21 | -213% | – |

| Compound | efficacy [1] | outcome [2] |
| --- | --- | --- |
| C[C@@H]1CC(=O)NN=C1c1ccc(NN=C(C#N)C#N)cc1 | -24% and 20% | – |
| CC(C)C[C@H](NC(=O)[C@H](CCc1ccccc1)NC(=O)CN1CCOCC1)C(=O)N[C@@H](Cc1ccccc1)C(=O)N[C@@H](CC(C)C)C(=O)[C@@]1(C)CO1 | -41% | – |
| CCN(CC)C(=S)SSC(=S)N(CC)CC | -47.8% | – |
| O=[N+]([O-])c1ccc(O)c2ncccc12 | -18.6% | – |
| COc1cc(Nc2c(C#N)cnc3cc(OCCCN4CCN(C)CC4)c(OC)cc23)c(Cl)cc1Cl | 56% | – |
| Cn1cc[nH]c1=S | -16% | – |
| CC1=C(/C=C/C(C)=C/C=C/C(C)=C/C(=O)Nc2ccc(O)cc2)C(C)(C)CCC1 | -119% | – |
| OC1(c2ccc(Cl)c(C(F)(F)F)c2)CCN(CCCC(c2ccc(F)cc2)c2ccc(F)cc2)CC1 | -169% | – |
| O=c1[nH]cnc2c1ncn2[C@H]1CC[C@@H](CO)O1 | -19.1% | – |
| Cn1cnc2c(F)c(Nc3ccc(Br)cc3Cl)c(C(=O)NOCCO)cc21 | 24.6% | – |
| CCOC(=O)[C@H](CCc1ccccc1)N[C@@H](C)C(=O)N1Cc2ccccc2C[C@H]1C(=O)O | 30.9% | – |
| CCCCC(CC)CN=C(N)NC(N)=NCCCCCCN=C(N)NC(N)=NCC(CC)CCCC (stereo not drawn) | -201% | – |
| CCCc1nc2c(C)cc(-c3nc4ccccc4n3C)cc2n1Cc1ccc(-c2ccccc2C(=O)O)cc1 | 21.4% | – |
| CC(C)Oc1ccc2c(=O)c(-c3ccccc3)coc2c1 | 27.1% and 23.5% | – |
| N=c1nc(N2CCCCC2)cc(N)n1O | -16.3% | – |
| CC(C)(C)C(=O)OCOP(=O)(COCCn1cnc2c(N)ncnc21)OCOC(=O)C(C)(C)C | -17.9% | inactive |
| CC1(C)NC(=O)N(c2ccc([N+](=O)[O-])c(C(F)(F)F)c2)C1=O | 16.8% | – |
| COc1ccc([C@@H]2Sc3ccccc3N(CCN(C)C)C(=O)[C@@H]2OC(C)=O)cc1 | 53.7% | inactive |
| CCCCNc1ccc(C(=O)OCCOCCOCCOCCOCCOCCOCCOCCOCCOC)cc1 | 14% | inactive |
| COC(=O)Nc1nc2ccc(C(=O)C3CC3)cc2[nH]1 | 69.7% | – |
| COc1ccc(Cl)cc1C(=O)NCCc1ccc(S(=O)(=O)NC(=O)NC2CCCCC2)cc1 | 15.6% | inactive |
| CN(C)[C@@H]1C(=O)C(C(N)=O)=C(O)[C@@]2(O)C(=O)C3=C(O)c4c(O)ccc(Cl)c4[C@@H](O)[C@H]3C[C@@H]12 | 117% | inactive |
| CC(C)(C#N)c1cc(Cn2cncn2)cc(C(C)(C)C#N)c1 | 15% | inactive |
